Compound activity from PubChem.
Hits are enriched below; roughly 21% of the tested compounds scored in any of these assays.
Giardia FBPA inh – blocks Giardia fructose-bisphosphate aldolase activity | 290,000 compounds, 0.71% hits | Potency, µM (series often up to 59.6 µM), for inactives: top-dose activity, negative = inhibition, hits mostly inhibitors | purified Giardia FBPA | AID 2451; further: potency means the concentration at half of the fitted maximal effect; on the % scale 0 is the no-effect control and ±100 the full control effect; nearly all actives have a fitted effect of over 55% in size
Target sequence (A8B2U2 whole entry, looked up): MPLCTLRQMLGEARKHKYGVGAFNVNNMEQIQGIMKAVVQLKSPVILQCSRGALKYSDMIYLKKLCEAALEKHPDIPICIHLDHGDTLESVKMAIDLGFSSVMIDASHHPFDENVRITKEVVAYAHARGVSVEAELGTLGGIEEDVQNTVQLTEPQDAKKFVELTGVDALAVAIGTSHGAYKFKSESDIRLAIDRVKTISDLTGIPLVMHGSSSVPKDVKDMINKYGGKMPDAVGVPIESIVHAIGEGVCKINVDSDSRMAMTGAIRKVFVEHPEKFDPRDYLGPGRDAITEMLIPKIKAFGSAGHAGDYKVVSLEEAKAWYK
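Giardia FBPA (40 nM reagent) was preincubated 10 min at RT with compound (up to 57.5 uM final), then substrate plus GAPDH/TPI/NAD/arsenate coupling system with diaphorase/resazurin was added; resorufin fluorescence (525/598 nm) was read after 20 min.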
Pf growth 48h – P. falciparum growth inhibition at 48 hours (one generation); 310,000 compounds, 5.9% hits; Potency, µM (titrated, usually from 28.7 µM), inactives show top-dose activity change, negative = inhibition, most hits filed as inhibitors; P. falciparum luciferase growth in erythrocytes, 48 h; further: potency means the concentration at half of the fitted maximal effect; on the % scale 0 is the no-effect control and ±100 the full control effect
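Luciferase-expressing parasites in RBCs, 2% Hct / 0.1% parasitemia final; RPMI 1640 + 0.5% Albumax; 37 C, 5% CO2, one generation; luminescence read-out, lower signal = inhibition.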
Shiga toxin inh – inhibitors of Shiga toxin in Vero cells. Vero cells, Shiga toxin protein synthesis inhibition reporter. inhibition, % at 38.7 µM. 290,000 compounds, 9.2% hits. AID 2315; in the data active means inhibition mostly above about 28%, no sharp cut-off; inactive means mostly below about 43%; further: 0% is about no effect
NS1 function inh – influenza NS1 inhibition; 270,000 compounds, 0.4% hits; Potency, µM (highest dose often 46.1 µM), without a hit: at the highest dose activity, positive = more growth; AID 2326; calls by dose curve; further: potency means the concentration at half of the fitted maximal effect; actives are rising curves; nearly all actives have a fitted effect of over 50% in size
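In this qHTS, NS1 from influenza A is expressed in budding yeast, where it slows growth. Cells are switched from glucose to 2% galactose medium (pH 6.0, -URA), treated with compound, and growth recovery is read at OD600.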
Pf growth 96h – inhibits malaria parasite growth, 96 h; P. falciparum luciferase reporter growth, 96 h; Potency, µM (doses to about 28.7 µM), for inactives: at the top dose activity change, negative = inhibition, usual class: inhibitors; 320,000 compounds, 6.9% hits; AID 504834; further: potency means the concentration at half of the fitted maximal effect; on the % scale 0 is the no-effect control and ±100 the full control effect
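96 h incubation, 37 C, 5% CO2, of luciferase-reporter P. falciparum-infected RBCs (2% hematocrit, 0.05% parasitemia final) with test compounds; endpoint luminescence.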
Cycloheximide cs – counter-screen for Shiga toxin inhibitors: cycloheximide protein synthesis inhibition; cell reporter, cycloheximide protein synthesis inhibition counterscreen; max response, %; 300,000 compounds, 12% hits; in the data active means max response mostly above about 13%, no sharp cut-off; inactive means mostly below about 14%; further: read at 38.3 µM for the half of the compounds with a filed dose; 0% is about no effect
An asterisk follows results filed as active; ? = inconclusive; / = no result shown. Unless noted, the call rests on the fitted dose curve; in most records, active means well fitted curve in the direction sought with a large enough effect; inconclusive means small, poorly fitted or top-dose-only effect, or another doubt; inactive means no such curve, though single readings can be large; an effect the other way counts as inactive or inconclusive.

SMILES	Giardia FBPA inh	Pf growth 48h	Shiga toxin inh	NS1 function inh	Pf growth 96h	Cycloheximide cs
Nc1ccc(N=Nc2c(S(=O)(=O)O)cc3ccccc3c2S(=O)(=O)O)cc1	/	/	/	0%	/	/
COC(=O)c1cc2sccc2n1Cc1nc(-c2cccc(Cl)c2)oc1C	6%	/	-12	-5%	9.3µM*	-4
Cc1ccccc1CC1(CO)CCCN(Cc2cn[nH]c2-c2ccccc2)C1 (centres undefined)	-8%	?	-7	-3%	-9%	-2
COc1ccc(OC)c(NC(=O)CSc2nnnn2-c2ccc3c(c2)OCO3)c1	2%	?	3	7%	36%	1
CCC12CSc3nc(Cl)ccc3N1C(=O)C(=O)N2C (centres undefined)	0%	1%	11	-3%	-5%	8
CCN(CC)CCCCn1c(-c2ccccc2)nc2c(NCCOC)nc(C)nc21	4%	/	/	/	/	/
COC1=C(Nc2ccc(OC)cc2)C(=O)c2ccccc2C1=O	?	2.3µM*	133*	2%	?	52*
COc1cc(NC(=O)CSc2ncnc3sc4c(c23)CCCC4)c(C(=O)O)cc1OC	5%	3%	1	0%	-16%	-4
Cc1cc(Nc2ccccc2)nc2cc(O)ccc12	-9%	0.33µM*	114*	-13%	-28%	37*
CCOC(=O)c1ccc(NC(=O)c2ccc(CN3CCc4ccccc4C3)cc2)cc1	-14%	?	40	-2%	60%	-3
Cc1oc(C(=O)O)cc1CSCc1ccoc1C(=O)O	-13%	13%	-1	3%	?	1
O=C(Nc1ccc(F)c(F)c1)C1=COCCO1	/	22%	/	/	45%	/
Cc1nnc(N/N=C/c2ccco2)n1N	20µM*	-22%	-3	/	28%	3
O=C1CCC(=O)N1CN(C(=O)c1ccco1)c1ccc(Cl)c(Cl)c1	5%	23%	18	-20%	10µM*	-2
CC1CCN(S(=O)(=O)c2ccc(C(=O)Nc3nnc(-c4ccco4)o3)cc2)CC1	-29%	?	-14	-2%	15µM*	-3
C=CCOc1cccc(C2c3c(oc4ccc(F)cc4c3=O)C(=O)N2CCCN2CCOCC2)c1 (centres undefined)	-11%	12µM*	1	?	6%	-2
COc1ccccc1CNCc1cccc(Oc2ccccc2)c1	-24%	20%	12	-2%	?	7
O=C(Nc1cc(S(=O)(=O)N2CCOCC2)ccc1Cl)c1ccc(=O)[nH]c1	/	31%	/	/	1%	/
CCc1c(C)nc2cc(-c3ccc(OC)c(OC)c3)nn2c1N1CCCC1	-4%	13µM*	-10	-66%	0%	-1
O=C(N/C(=C/c1cccs1)C(=O)N1CCCCCC1)c1ccccc1	0%	?	-1	-6%	6%	4
S=C(Nc1ccc2cn[nH]c2c1)Nc1ccc2cn[nH]c2c1	/	/	/	-5%	/	/
CC(=O)N1CCC(=NNC(=O)c2cc3ccccc3cc2O)CC1	/	?	-5	21%	-3%	7
CCc1ccc(NC(=S)Nc2cc(OC)c(NC(=O)C(C)C)cc2OC)cc1	-26%	0%	16	-3%	?	23*
O=C(O)c1cc(C2CC2)nn1-c1ccccc1	-8%	/	-10	0%	35%	-1
O=S(=O)(c1ccccc1F)N1CCN(c2nc(-c3cccnc3)nc3ccccc23)CC1	/	12µM*	/	/	?	/
SMILES	Giardia FBPA inh	Pf growth 48h	Shiga toxin inh	NS1 function inh	Pf growth 96h	Cycloheximide cs
CN1/C(=C\C(=O)C[n+]2ccc(C(=O)c3ccccc3)cc2)C(C)(C)c2ccccc21	-11%	2.1µM*	12	/	7.4µM*	0
CCN(CC)S(=O)(=O)c1ccc(NC(=O)c2ccc(Cl)nc2)cc1	-2%	?	-5	-8%	4.7µM*	-2
COC(=O)c1ccc2c(c1)N(Cc1nc(-c3cccc(C)c3)oc1C)C(=O)C1CCCN21 (centres undefined)	0%	/	-4	8%	?	2
COc1cccc(Nc2nnc(SCc3nc4ccccc4s3)s2)c1	-5%	146%	109*	-1%	64%	65*
O=C(Nc1ccncc1)C1CCN(S(=O)(=O)c2ccc(Cl)c(C(F)(F)F)c2)CC1	/	?	/	/	12µM*	/
Fc1cccc(CNc2ncnc3cc(Cl)ccc23)c1F	16%	/	-5	-62%	?	-4
CCC(=O)c1ccccc1OCCCN1CCC(Cc2ccccc2)CC1	-27%	?	-3	-22%	-12%	-2
O=C(/C=C/c1c(F)cccc1Cl)Nc1cccnc1	2%	6%	/	-79%	?	39*
c1ccc(-c2csc(Nc3cccnc3)n2)cc1	1%	109%	118*	-3%	-2%	54*
O=C(CCn1cnc2ccccc2c1=O)Nc1nc(-c2ccc(Br)cc2)cs1	-1%	-5%	21	7%	9.3µM*	2
COc1cc(/C=C2/CCc3ccccc3C2=O)cc(OC)c1OC	-6%	?	13	-17%	?	11
Nc1nc(-c2ccccc2)cn1/N=C/c1ccccc1	-10%	14%	34	-8%	10%	38*
CCOC(=O)c1sc(=NC(=O)CCSc2ccccc2)n(C)c1C	2%	30%	17	2%	38%	17*
COC(=O)[C@@H]1C[C@H]1[C@@H](NC(C)=O)c1ccccc1	-1%	/	/	/	/	/
COc1ccc(C)cc1NC(=O)C(OC(=O)CNC(=O)c1cc(C)cc(C)c1)c1ccccc1 (centres undefined)	-1%	2%	-10	-1%	19%	-1
COc1ccc(/C=N/NC(=O)Cn2nnc3ccccc32)cc1OC	2%	5%	32*	5%	54%	22*
Cc1c2cnn(CC(=O)Nc3c(F)c(F)cc(F)c3F)c(=O)c2c(C)n1Cc1ccccc1F	-5%	-14%	-2	/	9.3µM*	-1
O=C(c1ccc([N+](=O)[O-])cc1[N+](=O)[O-])N1CCc2ccccc21	-15%	-15%	-10	4%	?	-3
CC(=O)Nc1ccc(NC(=O)C(C)OC(=O)CCc2c[nH]c3ccccc23)cc1 (centres undefined)	/	-16%	/	/	-1%	/
CN(Cc1ccc(F)cc1)C(=O)c1cc(S(=O)(=O)N2CCCCC2)ccc1N1CCOCC1	/	?	/	/	-5%	/
Cc1nn2c(-c3ccc(Cl)cc3)nnc2s1	3%	-13%	6	-48%	?	-4
Cc1ccc(-n2nnnc2SCC(=O)c2cc(C)n(CC3CCCO3)c2C)cc1 (centres undefined)	-1%	?	5	-5%	1.5µM*	-2
Oc1ccc2c(c1-c1c(O)c(Br)cc3c1CCCC3)CCCC2	-5%	/	/	/	/	/
COc1ccc(-n2c(Cc3cccn3C)nnc2SCC(=O)Nc2cc(Cl)ccc2OC)cc1	1%	10µM*	-1	-4%	?	-2
Cn1c2ccccc2c2cnn(CC(=O)N3CCCCC3)c(=O)c21	-3%	15%	30	-4%	28%	17*
